Bioassay records: PubChem BioAssay, National Center for Advancing Translational Sciences (NCATS)
D2 PAM-1: HTS Assay for Positive Allosteric Modulators of the Human D2 Dopamine Receptor: Primary Screen for Potentiators. potentiation, % at 10 µM. D(2) dopamine receptor (Homo sapiens), P14416. 0.34% of 340,000 active. AID 485347, 2010. HEK293 T-REx D2, calcium flux, EC20 dopamine potentiation;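 active means potentiation over 3 SD above the plate norm, cut at about 30% in these data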
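Potentiation of an EC20 dopamine calcium response is measured in a force-coupled, tetracycline-inducible Hek293 Trex D2 line. Compound-only kinetic reads over 180 s flag agonists before dopamine addition.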
D2 antag: HTS Assay for Allosteric Antagonists of the Human D2 Dopamine Receptor: Primary Screen for Antagonists; D(2) dopamine receptor (Homo sapiens), P14416; HEK293 TREx D2 cells, calcium flux, dopamine EC80; inhibition, % at 10 µM; 2% of 340,000 active; in the data active means inhibition above about 30%; inactive means below that, where a call was filed
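Read-out: kinetic calcium fluorescence (1 cycle/s) in inducible HEK293 T-REx D2 cells after an EC80 dopamine addition that followed 180 s compound preincubation. Loss of the dopamine response indicates antagonism.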
D2 ag-1: HTS Assay for Allosteric Agonists of the Human D2 Dopamine Receptor: Primary Screen for Agonists. AID 485358, 2010. 0.53% of 340,000 active. D(2) dopamine receptor (Homo sapiens), P14416. activation, % at 2 µM. HEK293 T-REx D2 cells, calcium flux agonist mode;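 active means activation over 3 SD above normal in the single-dose calcium agonist read, cut at about 30% in these data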
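Tetracycline-induced HEK293 Trex cells with D2 receptor force-coupled to calcium signaling, plated overnight at 30 C and loaded with no-wash calcium dye. Calcium flux read kinetically for 180 s after compound addition; responses flag agonists.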
D2 PAM-2: Beta-Arrestin HTS for Positive Allosteric Modulators of the Human D2 Dopamine Receptor: Potentiators | DiscoveRx D2 beta-arrestin cells, luminescence, 90 min; 100% = 57 uM dopamine signal | AID 624464, 2012 | D(2) dopamine receptor (Homo sapiens), P14416 | potentiation, % (test concentration not listed) | 0.23% of 360,000 active; in the data active means potentiation above about 50%; inconclusive means mostly about 30% to 49%
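D2 cells co-treated with compound plus 50 nM dopamine (EC20) for 90 min at 37 deg C to detect potentiation. Beta-arrestin recruitment was read as enzyme-fragment luminescence after 1 h at ambient temperature. Full response was set by 57 uM dopamine.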
D2 ag-2: Beta-Arrestin HTS for Positive Allosteric Modulators of the Human D2 Dopamine Receptor: Agonists. D(2) dopamine receptor (Homo sapiens), P14416. DiscoveRx PathHunter D2 beta-arrestin, luminescence, 90 min; 100% = 57 uM dopamine signal. activation, % (test concentration not listed). 0.084% of 360,000 active; in the data active means activation above about 40%; inconclusive means between about 15% and that limit
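Agonist mode: compounds alone added to overnight-plated D2 PathHunter cells for 90 min at 37 C, with 57 uM final dopamine (EC100) defining full response. Beta-arrestin recruitment detected by chemiluminescent reagent, read after 1 h at ambient temperature.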
D3 arrestin ag: qHTS of D3 Dopamine Receptor Agonist: D3 Dopamine Receptor B-arrestin Agonist Confirmatory Assay | 4% of 2,300 active | AID 720506, 2013 | Potency, µM (highest dose often 76.9 µM), usual class: activators | DiscoveRx D3 beta-arrestin cells, luminescence, 90 min | shares compounds with D2 ag-1; further: nearly all actives have a fitted effect of over 70% in size
Target sequence (P35462 whole entry, looked up): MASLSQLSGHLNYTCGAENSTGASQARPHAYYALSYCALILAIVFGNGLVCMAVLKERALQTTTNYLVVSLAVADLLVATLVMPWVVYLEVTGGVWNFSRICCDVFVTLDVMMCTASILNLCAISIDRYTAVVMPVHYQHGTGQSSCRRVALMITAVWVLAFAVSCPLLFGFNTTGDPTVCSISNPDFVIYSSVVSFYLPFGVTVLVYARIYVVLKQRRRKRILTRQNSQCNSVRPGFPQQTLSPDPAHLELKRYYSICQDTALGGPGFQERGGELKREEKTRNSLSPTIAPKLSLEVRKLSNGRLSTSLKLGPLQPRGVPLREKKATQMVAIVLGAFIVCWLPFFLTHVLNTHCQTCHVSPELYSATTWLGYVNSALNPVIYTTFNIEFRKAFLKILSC
D2 ag-3: qHTS of D3 Dopamine Receptor Agonist: D2 Dopamine Receptor B-arrestin Agonist Counterscreen | shares compounds with D2 ag-1 | AID 720507, 2013 | Potency, µM (series often up to 76.9 µM), hits mostly activators | 5.9% of 2,300 active | DiscoveRx PathHunter D2 beta-arrestin, luminescence, 90 min; response scale: percent relative to full dopamine signal; further: nearly all actives have a fitted effect of over 70% in size
Of the large screens only hits and unclear results are named; the others gave an inactive call (follow-up assays come after a bar, where shown). Rows were chosen to be rich in hits. Some 2.4% of all compounds tested hit in one or more screens of this group. Unless noted, the call rests on the fitted dose curve; in most records, active means well fitted activation curve with a large enough effect; inconclusive means small, poorly fitted or top-dose-only effect; inactive means flat fitted curve, though single readings scatter.

Brc1ccc(NC2=Nc3ccccc3CC2)cc1	none
CCC(=O)N1CCc2cc(S(=O)(=O)NCCC(=O)Nc3ccc(C)cc3)ccc21	none (no result: D2 antag, D2 PAM-2, D2 ag-2)
COc1ccc(C(=O)c2ccc(OC)c(OC)c2)cc1OC	none
COc1cc(NC(=O)C2CCCN(c3ncnc4c3nc3n4CCCCC3)C2)cc(OC)c1OC (configuration not stated)	D2 ag-1 39 | D3 arrestin ag inactive | D2 ag-3 inactive
O=C(NCC(=O)N1CCN(C(=O)c2ccccc2)CC1)c1ccccc1	none
Cc1ccc(CSc2nc3cccnc3n2Cc2nc(-c3ccccc3F)oc2C)cc1	none (no result: D2 PAM-1, D2 antag, D2 PAM-2, D2 ag-2)
COc1ccccc1CNC(=O)COC(=O)c1n[nH]c2ccccc12	none
Nc1nc(CN2CCN(c3ccccn3)CC2)nc(Nc2ccc(F)cc2)n1	D2 antag 73.2, D2 ag-1 73.7, D2 ag-2 inconclusive | D3 arrestin ag inactive | D2 ag-3 inconclusive
COC(=O)c1ccc(/C=C/C(=O)c2ccc(OC)c(OC)c2)cc1	none
O=C(NCCN1CCN(c2ccccc2)CC1)C1CCCN(S(=O)(=O)c2cnc[nH]2)C1 (configuration not stated)	D2 antag 76, D2 ag-1 74, D2 PAM-2 74, D2 ag-2 inconclusive | D3 arrestin ag inconclusive | D2 ag-3 inconclusive
Oc1ccc(CCNc2c3ccccc3nc3ccccc23)cc1O	D2 antag 91.2, D2 ag-1 90.9, D2 ag-2 130.1 | D3 arrestin ag 11.2µM | D2 ag-3 5.01µM
COc1ccc([N+](=O)[O-])cc1NC(=O)CCN1CCN(c2ccccc2)CC1	D2 ag-2 47 (no result: D2 PAM-1, D2 antag, D2 ag-1) | D3 arrestin ag inconclusive | D2 ag-3 inconclusive
COc1cc(OC)c(OC)cc1CCC(C)NCCC(c1ccccc1)c1ccccc1 (configuration not stated)	D2 antag 49.2, D2 ag-1 50.0 | D3 arrestin ag inactive | D2 ag-3 inconclusive
Cc1c(Cl)cccc1N(CC(=O)NC1CCCCC1)S(C)(=O)=O	D2 ag-1 72 | D3 arrestin ag inactive | D2 ag-3 inactive
CC(C)c1ccc(S(=O)(=O)N2CCN(CC(O)CN3CCOCC3)CC2)cc1 (configuration not stated)	none
CC(C)C[C@@H](CO)N1CCN(CCCc2ccccc2)CCC1=O	D2 antag 35 | D3 arrestin ag inactive | D2 ag-3 inactive
CCOC(=O)Nc1ccc2c(CN3CCC(C(=O)OC)CC3)cc(=O)oc2c1	none
C=C(C)C1CC=C(CN2CCC(C(=O)OCC)CC2)CC1 (configuration not stated)	D2 antag 72, D2 ag-1 60 | D3 arrestin ag inactive | D2 ag-3 inactive
COc1ccccc1Nc1nc(N)nc(CN2CCN(c3ccccc3)CC2)n1	D2 antag 43.6, D2 ag-1 52.3 | D3 arrestin ag inactive | D2 ag-3 inactive
COc1cccc(C2CNC3(CCCC(C)C3)c3[nH]c4ccccc4c32)c1OC (configuration not stated)	none
CCN(C(=O)c1cc(S(=O)(=O)N2CCc3ccccc32)cn1C)c1cccc(C)c1	none (no result: D2 antag, D2 PAM-2, D2 ag-2)
C=CCc1cccc2cc(-c3nc4ccc(C(=O)O)cc4[nH]3)c(=O)oc12	none (no result: D2 antag, D2 PAM-2, D2 ag-2)
COc1ccc2[nH]c3c(=O)n4c(nc3c2c1)SCC4	none
COc1ccc(NC(=O)CCS(=O)(=O)c2nc(-c3cccs3)cc(C(F)(F)F)n2)cc1OC	none (no result: D2 antag, D2 PAM-2, D2 ag-2)
COc1cc(CNCCSc2nnnn2C)ccc1OCc1ccccc1C	none (no result: D2 antag, D2 PAM-2, D2 ag-2)
Cc1ccccc1-n1c(=O)c2c3c(sc2n2cnnc12)CCCC3	none (no result: D2 antag, D2 PAM-2, D2 ag-2)
COc1ccc(C(=O)NC(=S)Nc2ccc(N3CCCC3)cc2)cc1	none (no result: D2 PAM-1, D2 antag, D2 ag-1)
CC1CC(C)CN(CCOc2cccc(Cl)c2Cl)C1 (configuration not stated)	D2 antag 86.4, D2 ag-1 87.9, D2 ag-2 41.4 | D3 arrestin ag inconclusive | D2 ag-3 inconclusive
Cc1ccc(NC(=O)COc2coc(CN3CCN(c4ccccc4)CC3)cc2=O)cc1	none
CCCN1C(=O)/C(=C/c2ccc(N3CCOCC3)cc2)NC1=S	none (no result: D2 PAM-1)
O=C(O)c1ccc(NC(=O)c2ccc3c(c2)C(=O)N(c2ccccc2)C3=O)cc1	none
Cc1ccccc1-c1noc(-c2cc(C(C)C)[nH]n2)n1	none (no result: D2 antag, D2 PAM-2, D2 ag-2)
Fc1ccccc1N1CCN(CCCNc2ccc3nncn3n2)CC1	D2 antag 90, D2 ag-1 95, D2 ag-2 43 | D3 arrestin ag inconclusive | D2 ag-3 inconclusive
CCCCN(CC)CCCNC(=S)Nc1ccc2nc3n(c(=O)c2c1)CCCCC3	D2 antag 60, D2 ag-1 86 | D3 arrestin ag inactive | D2 ag-3 inactive
CC(C)(C)OC(=O)N1CCC(c2c(C(=O)Nc3ccc4c(c3)OCCO4)cnn2-c2ccccc2)CC1	none (no result: D2 antag, D2 PAM-2, D2 ag-2)
Cn1c(N)c(C(=O)CSc2nnc(-c3ccccc3F)n2C2CC2)c(=O)n(C)c1=O	none
Cc1cc(C)cc(OCC(O)CN2CCN(C(=O)c3ccco3)CC2)c1 (configuration not stated)	D2 antag 34.6, D2 ag-1 61.4 | D3 arrestin ag inactive | D2 ag-3 inactive
C=CCN1C(=O)C(CC(=O)O)SC1=Nc1cccc([N+](=O)[O-])c1 (configuration not stated)	none
Cc1c(Cl)cccc1NC(=O)CSc1ncc(S(=O)(=O)c2ccc(C(C)C)cc2)c(=O)[nH]1	none (no result: D2 antag, D2 PAM-2, D2 ag-2)
CCN(CCCNC(=O)c1cc2c(=O)[nH]c3ccc(C)cc3c2s1)Cc1ccccc1	none (no result: D2 antag, D2 ag-1, D2 PAM-2, D2 ag-2)
Cc1ccc(/C=C2/NC(=O)N(Cc3ccccc3F)C2=O)s1	none | D3 arrestin ag inactive | D2 ag-3 inactive
Cc1cc2oc(=O)cc(CN3CCCCC3C)c2cc1Cl (configuration not stated)	none
COc1ccc(-n2c(SCC(=O)Nc3cccc(C)c3C)nc3c([nH]c4ccccc43)c2=O)cc1	none (no result: D2 antag, D2 PAM-2, D2 ag-2)
O=S(=O)(CC(O)(c1ccccc1)c1ccccc1)CC(O)(c1ccccc1)c1ccccc1	none (no result: D2 PAM-1, D2 antag, D2 ag-1)
CCN1CCN(Cc2ccc(OC)c(OCc3ccccc3)c2)CC1	none
OCCC1CN(CCCc2ccccc2)CCN1Cc1ccc(F)cc1 (configuration not stated)	none
